Reference: PubChem BioAssay (NCI)
The panel holds about 79,000 compounds, 15% with a hit somewhere; the sample as a whole holds those more often. Activity calls are given as the source filed them. Cut-off read from the data, not from the text of the source: active = growth inhibition above about 70%; inactive = the rest.

What was measured:
[1] = NCI Yeast Anticancer Drug Screen. Data for the rad52 strain (AID 147);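 note: 0% = growth of vehicle-treated control cultures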; details: S. cerevisiae rad52 mutant growth inhibition, active compounds read high
Method in brief: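 Measured: yeast growth inhibition. System: strain with a defined DNA damage repair alteration. Reference: vehicle-treated control cultures.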

[2] = NCI Yeast Anticancer Drug Screen. Data for the wt1 strain (AID 149);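 note: 0% = growth of vehicle-treated wt1 cultures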; details: S. cerevisiae wt1 strain (SPY 50644) growth inhibition, active compounds read high
Method in brief: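 Readout: yeast growth inhibition, normalised to vehicle controls, in the wt1 strain exposed to test compounds.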

[3] = NCI Yeast Anticancer Drug Screen. Data for the rad50EPP+ strain (AID 151);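 note: 0% = growth of vehicle-treated control cultures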; details: S. cerevisiae rad50 mutant strain, active compounds read high
Method in brief: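 One strain with a rad50 alteration (rad50EPP+) was compound-treated, its growth then compared to that of vehicle controls.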

[4] = NCI Yeast Anticancer Drug Screen. Data for the mgt1 strain (AID 153); details: S. cerevisiae mgt1 mutant growth inhibition, active compounds read high
Method in brief: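 After exposure of the mgt1 yeast mutant to compound, growth was measured and reported as inhibition compared with vehicle controls.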

[5] = NCI Yeast Anticancer Drug Screen. Data for the rad50 strain (AID 155);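 note: 0% = growth of vehicle-only cultures of the same strain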; details: S. cerevisiae rad50 strain growth inhibition, active compounds read high
Method in brief: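 Compounds were tested on a yeast strain with an engineered DNA damage repair alteration; the reported value is growth inhibition normalised to vehicle treatment.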

[6] = NCI Yeast Anticancer Drug Screen. Data for the mec2-1 strain (AID 157); details: S. cerevisiae mec2-1 strain, active compounds read high
Method in brief: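 Test agents were screened against the mec2-1 yeast strain, with defined DNA repair or cell cycle alteration. Growth was scored as inhibition against vehicle-only controls.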

[7] = NCI Yeast Anticancer Drug Screen. Data for the rad14 strain (AID 159);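 note: 0% = growth of vehicle-treated control cultures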; details: S. cerevisiae rad14 strain growth inhibition, active compounds read high
Method in brief: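 Compound-treated yeast with a defined DNA-repair lesion; growth inhibition normalised to vehicle-treated cultures.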

[8] = NCI Yeast Anticancer Drug Screen. Data for the sgs1 mgt1 strain (AID 161);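 note: 0% = growth of cultures given vehicle only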; details: S. cerevisiae sgs1 mgt1 strain, active compounds read high
Method in brief: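 Test agents were incubated with a DNA-repair-mutant yeast strain. Growth was then read and compared against vehicle-treated controls.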

[9] = NCI Yeast Anticancer Drug Screen. Data for the CLN2oe strain (AID 163);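 note: 0% = growth of vehicle-only control cultures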; details: S. cerevisiae CLN2oe strain, active compounds read high
Method in brief: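 Here, growth inhibition in a cell-cycle-altered yeast strain after compound exposure was quantified against vehicle control growth.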

[10] = NCI Yeast Anticancer Drug Screen. Data for the cln2 rad14 strain (AID 165);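 note: 0% = growth equal to vehicle treated cultures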; details: S. cerevisiae cln2 rad14 strain, active compounds read high
Method in brief: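 Growth of compound-exposed yeast (cln2 rad14 genotype) measured and expressed as inhibition relative to vehicle.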

[11] = NCI Yeast Anticancer Drug Screen. Data for the bub3 strain (AID 167); details: S. cerevisiae bub3 mutant strain, active compounds read high
Method in brief: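 Growth of a checkpoint-deficient yeast mutant is measured after compound exposure. Values represent inhibition relative to vehicle.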

[12] = NCI Yeast Anticancer Drug Screen. Data for the wt2 strain (AID 169);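 note: 0% = growth of vehicle-treated yeast cultures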; details: S. cerevisiae wt2 strain growth inhibition, active compounds read high
Method in brief: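 Genetically defined yeast strains from a DNA-repair/cell-cycle panel were used. Compound-exposed yeast growth was measured, and the inhibition was calculated relative to vehicle treatment.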

[13] = NCI Yeast Anticancer Drug Screen. Data for the mlh1 strain (AID 171);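 note: 0% = growth of vehicle-treated control cultures of the same strain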; details: S. cerevisiae mlh1 strain growth inhibition, active compounds read high
Method in brief: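 Here the genetically defined yeast mutant is grown with each compound, and the extent to which its growth falls below that of vehicle-exposed cells is reported.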

[14] = NCI Yeast Anticancer Drug Screen. Data for the sgs1 strain (AID 173);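 note: 0% = growth of vehicle-only control cultures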; details: S. cerevisiae sgs1 mutant, active compounds read high
Method in brief: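 Relative growth inhibition, referenced to vehicle, was determined in a yeast strain with a defined alteration affecting DNA damage repair or cell cycle control after compound exposure.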

[15] = NCI Yeast Anticancer Drug Screen. Data for the mlh1 rad18 strain (AID 175); details: S. cerevisiae mlh1 rad18 strain growth inhibition, active compounds read high
Method in brief: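 In this whole-cell yeast screen, a strain with altered DNA damage repair is challenged with compound, and its growth is measured against matched vehicle-treated controls.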

[16] = at 5.0 µM (retest, dose inferred, filed as 0.5)
[17] = at 50.0 µM (retest, dose inferred, filed as 5.0)

Measured: growth inhibition

COC(=O)c1cc(-c2ccc(C)cc2)[nH]c(=O)c1C#N
inactive: [1]; at 1.2 µM -2% | [1]; at 3.7 µM 0% | [1]; at 11.0 µM 1% | [1]; at 33.0 µM -1% | [1]; at 100.0 µM -4% | [2]; at 1.2 µM -2% | [2]; at 3.7 µM -1% | [2]; at 11.0 µM -1% | [2]; at 33.0 µM -1% | [2]; at 100.0 µM 0% | [3]; at 1.2 µM -5% | [3]; at 3.7 µM -4% | [3]; at 11.0 µM -5% | [3]; at 33.0 µM -6% | [3]; at 100.0 µM -4% | [4]; at 1.2 µM 0% | [4]; at 3.7 µM 0% | [4]; at 11.0 µM 0% | [4]; at 33.0 µM -1% | [4]; at 100.0 µM 0% | [5]; at 1.2 µM -1% | [5]; at 3.7 µM -2% | [5]; [16] -5% | [5]; at 11.0 µM 0% | [5]; at 33.0 µM -4% | [5]; [17] 9% | [5]; at 100.0 µM -2% | [6]; at 1.2 µM 0% | [6]; at 3.7 µM 0% | [6]; [16] 11% | [6]; at 11.0 µM -2% | [6]; at 33.0 µM -1% | [6]; [17] 24% | [6]; at 50.0 µM 56.9% | [6]; at 100.0 µM 10% | [7]; at 1.2 µM 1% | [7]; at 3.7 µM -6% | [7]; at 11.0 µM -6% | [7]; at 33.0 µM -19% | [7]; at 100.0 µM -11% | [8]; [16] -4% | [8]; [17] 20% | [9]; at 1.2 µM -3% | [9]; at 3.7 µM 1% | [9]; at 11.0 µM -1% | [9]; at 33.0 µM 3% | [9]; at 100.0 µM 4% | [10]; [16] 30% | [10]; [17] 43% | [10]; at 50.0 µM 66% | [11]; at 1.2 µM -8% | [11]; at 3.7 µM -6% | [11]; [16] 33% | [11]; at 11.0 µM 6% | [11]; at 33.0 µM -2% | [11]; [17] 16% | [11]; at 50.0 µM 52.6% | [11]; at 100.0 µM -7% | [12]; at 1.2 µM -2% | [12]; at 3.7 µM 0% | [12]; at 11.0 µM -2% | [12]; at 33.0 µM -2% | [12]; at 100.0 µM -2% | [13]; at 1.2 µM -6% | [13]; at 3.7 µM -2% | [13]; at 11.0 µM 0% | [13]; at 33.0 µM 0% | [13]; at 100.0 µM -21% | [14]; at 1.2 µM -4% | [14]; at 3.7 µM -1% | [14]; at 11.0 µM -1% | [14]; at 33.0 µM -2% | [14]; at 100.0 µM -4% | [15]; [16] 0% | [15]; [17] -1%
active: [5]; at 50.0 µM 86.5% | [8]; at 50.0 µM 84.3% | [15]; at 50.0 µM 90.2%

COc1ccc(-c2cn(-c3ccc(I)cc3)c3ncnc(N)c23)cc1
inactive: [1]; at 1.2 µM -2% | [1]; at 3.7 µM -5% | [1]; at 11.0 µM -9% | [1]; at 33.0 µM -7% | [1]; at 100.0 µM -8% | [2]; at 1.2 µM -4% | [2]; at 3.7 µM -4% | [2]; at 11.0 µM -10% | [2]; at 33.0 µM -11% | [2]; at 100.0 µM -2% | [3]; at 1.2 µM -2% | [3]; at 3.7 µM 1% | [3]; at 11.0 µM 6% | [3]; at 33.0 µM 8% | [3]; at 100.0 µM 6% | [4]; at 1.2 µM -6% | [4]; at 3.7 µM -8% | [4]; at 11.0 µM -11% | [4]; at 33.0 µM 2% | [4]; at 100.0 µM 17% | [5]; at 1.2 µM -2% | [5]; at 3.7 µM -2% | [5]; [16] 4% | [5]; at 11.0 µM -2% | [5]; at 33.0 µM 1% | [5]; [17] 69% | [5]; at 50.0 µM 14.8% | [5]; at 100.0 µM -10% | [6]; at 1.2 µM -4% | [6]; at 3.7 µM -4%
